Laboratory results published in PubChem BioAssay.
Several values for one entry are separate records, joined by “and”; a condition that tells them apart may be missing. Equal entries are not always repeated. The source holds several records for some structures; these can differ, active in one and inactive in another. Activity calls are given as the source filed them. Unless noted, how the calls were made is not given here.

What was measured:
[1] = liver-stage malaria parasite growth inhibition, primary screen, cell-based, HepG2, luciferase luminescence, HepG2 viability (AID 624349; in the data active means parasite load remaining mostly below about 12%, no sharp cut-off; inactive means mostly above about 10%;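 further: 100% = mean of DMSO negative control wells on the same plate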); details: P. berghei liver stage in HepG2, luciferase luminescence, concentration not given here; parasite load remaining: stronger effect = lower value; viability: measured here: HepG2 viability without parasites
[2] = test system: Hepatitis C virus NS3 helicase; experiment: HCV NS3 helicase inhibitors, primary screen, biochemical, fluorescence polarization, LOPAC1280 library (AID 687035; in the data active means inhibition above about 37%); details: Purified HCV NS3 helicase, Cy5-dT15 ssDNA binding fluorescence polarization; stronger effect = higher value; concentration not given here
[3] = Cy5 fluorescence quenching or enhancement artefacts, artefact control for HCV NS3 helicase inhibitor project, biochemical, LOPAC1280 (AID 687037); details: Cy5-DNA-NS3h complex fluorescence interference counterscreen
[4] = Cy5 fluorescence interference with SSB-bound oligo, artefact control for HCV NS3 helicase inhibitor project, biochemical, NIH Clinical Collection, E. coli SSB (AID 743268)
[5] = test system: Hepatitis C virus NS3 helicase; experiment: HCV NS3 helicase inhibitors, primary screen, biochemical, fluorescence polarization, NIH Clinical Collection (AID 743270); details: NS3 helicase binding to Cy5-dT15 DNA, stronger effect = higher value, concentration not given here
[6] = biological target: Single-stranded DNA-binding protein (Escherichia coli (strain K12)) (UniProt P0AGE0); experiment: E. coli SSB displacement from DNA, counter-screen for HCV NS3 helicase inhibitor project, biochemical, fluorescence polarization, NIH Clinical Collection (AID 743271; in the data active means inhibition above about 28%); details: stronger effect = higher value, concentration not given here
[7] = fluorescence interference in NS3h assay format, artefact control for HCV NS3 helicase inhibitor project, biochemical, NIH Clinical Collection (AID 743272); details: fluorescence interference counterscreen, stronger effect = lower value;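 further: HCV NS3 helicase with a Cy5 labelled single stranded DNA probe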
[8] = test system: Neuropilin-2 / VEGF-C interaction (human); experiment: inhibitors of NRP2–VEGF-C binding, biochemical, microplate binding format, z-score (AID 743281); details: microplate NRP2/VEGF-C binding assay; stronger effect = lower value
[9] = stimulators of nuclear beta-catenin in C2C12, primary screen, imaging, WNT3A-conditioned medium, mouse C2C12, NPC library (AID 1117326; in the data active means nuclear beta-catenin stimulation mostly above about 4.2%, no sharp cut-off; inactive means mostly below about 10%); details: stronger effect = higher value
[10] = stimulators of insulin release from INS-1E, primary screen, cell-based, 5 mM glucose, NPC library (AID 1117329;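 active means compound raises insulin release from rat beta cells at 5 mM glucose, no numeric limit stated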); details: rat INS-1E insulin secretion, at 10 µM, stronger effect = higher value
[11] = growth inhibition of GSK3B-pretreated HCT116 cells – cell-based, CellTiter-Glo, 0.2 to 20 µM (AID 1117336;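 active means compounds lowering colon cancer cell viability after pretreatment blocking the GSK3B kinase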); details: HCT116 viability after GSK3B inhibitor, at 20 µM, stronger effect = higher value
[12] = inhibition of endothelial tube formation, primary screen, imaging, VEGF stimulated, CD31 staining, tube area, NPC library (AID 1117340;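 active means compound that reduces growth-factor-driven endothelial tube area in a mixed cell culture, no cutoff stated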); details: VEGF-stimulated ADSC/ECFC co-culture, at 10 µM, stronger effect = higher value
[13] = glucagon-like peptide 1 release enhancers, primary assay, NCI-H716 cell line, NPC library (AID 1117341;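 active means compound raises GLP1 secretion from the human gut endocrine cells, with no numeric limit stated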); details: NCI-H716 cells, at 10 µM, stronger effect = higher value
[14] = HCT116 colon cancer cell growth inhibition, primary screen, CellTiter-Glo luminescence, NPC library (AID 1117342;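 active means compounds that lower survival of HCT116 colon cancer cells in the luminescence readout, no numeric limit stated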); details: at 20 µM (top of the series)
[15] = CellTiter-Glo luminescent readout of SW480 viability loss, NPC library primary (AID 1117343;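 active means compounds that lower viability of the colon cancer cells in the luminescence readout, with no numeric limit stated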); details: CellTiter-Glo luminescence; at 20 µM (top of the series)
[16] = decreased DLD-1 cellular survival, CellTiter-Glo luminescent readout, NPC compound collection, primary HTS (AID 1117346;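 active means compounds that lower survival of DLD-1 colon cancer cells in the luminescence readout, no cutoff given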); details: DLD-1 viability, CellTiter-Glo luminescence; at 20 µM (top of the series)

| Structure (SMILES) | parasite load remaining [1] | viability [1] | inhibition [2] | fluorescence ratio (interference) [3] | fluorescence ratio [4] | inhibition [5] | inhibition [6] | fluorescence ratio [7] | z-score [8] | nuclear beta-catenin stimulation ([9]; at 10 µM) | nuclear beta-catenin stimulation ([9]; stimulation, at 2 µM) | insulin secretion stimulation [10] | viability decrease [11] | tube area decrease [12] | GLP1 secretion stimulation [13] | inhibition of viability [14] | viability decrease (inhibition) [15] | viability decrease (inhibition) [16] |
| --- | --- | --- | --- | --- | --- | --- | --- | --- | --- | --- | --- | --- | --- | --- | --- | --- | --- | --- |
| Cc1cn([C@H]2C=C[C@@H](CO)O2)c(=O)[nH]c1=O | 72.2% (inactive) and 110% (inactive) | 107% and 74.4% | -2% (inactive) | 1 (inactive) | 1.04 (inactive) and 0.101 (active) | -3.56% (inactive) and -2.27% (inactive) | -0.87% (inactive) and -5.05% (inactive) | 0.98 (inactive) and 1.04 (inactive) | 0.0189 (inactive) | -0.2% (inactive) | 1.1% | 4.4% (inactive) | -0.2% (inactive) | -1.6% (inactive) | -0.3% (inactive) | 1.2% (inactive) | -4.8% (inactive) | -8.9% (inactive) |
| CCOC(=O)c1ncn2c1CN(C)C(=O)c1cc(F)ccc1-2 | 6.63% (inactive) and 66.3% (inactive) | 73.1% and 107% | -4% (inactive) | 1 (inactive) | 1.05 (inactive) | 1.98% (inactive) | -0.1% (inactive) | 0.99 (inactive) | -0.197 (inactive) | 0.8% (inactive) | -0.7% | 1.6% (inactive) | -39.4% (inactive) | -3.4% (inactive) | 0.1% (inactive) | 0.15% (inactive) | 17.1% (inactive) | 4% (inactive) |
| CCCOc1ccc(C(=O)OCCN(CC)CC)cc1N | 35.3% (inactive) and 89.5% (inactive) and 24.4% (inactive) | 102% and 98.4% and 98.5% |  |  | 0.101 (active) | -4.09% (inactive) | 0.29% (inactive) | 1.02 (inactive) |  | 1.3% (inactive) | 5.7% | 1.5% (inactive) | 47.8% (inactive) | -3.5% (inactive) | -1% (inactive) | 74.2% (active) | 36% (inactive) | 90.1% (active) |
| CCOC(=O)O[C@]1(C(=O)OCCl)CC[C@H]2[C@@H]3CCC4=CC(=O)C=C[C@]4(C)[C@H]3[C@@H](O)C[C@@]21C | 196% (inactive) | 72.9% |  |  | 1.04 (inactive) | -0.4% (inactive) | 4.52% (inactive) | 1.05 (inactive) |  | -1.2% (inactive) | -0.3% | 7% (inactive) | 12.3% (inactive) | -0.4% (inactive) | 0.9% (inactive) | 3.1% (inactive) | 0.5% (inactive) | 21.9% (inactive) |
| COc1ccc(C2CNC(=O)C2)cc1OC1CCCC1 (configuration not stated) | 73.2% (inactive) and 98.7% (inactive) and 48.7% (inactive) | 91.9% and 79% and 67.5% | -7% (inactive) | 1 (inactive) | 1.03 (inactive) | 2.77% (inactive) | -0.1% (inactive) | 0.98 (inactive) | 0.503 (inactive) | -0.2% (inactive) | -0.4% | 0.8% (inactive) | 23.9% (inactive) | 1.1% (inactive) | 4.4% (inactive) | 13.6% (inactive) | 88.4% (active) | 29.1% (inactive) |
| C#C[C@]1(O)CC[C@H]2[C@@H]3CCc4cc(O)ccc4[C@H]3CC[C@@]21C | 111% (inactive) | 66.2% |  |  | 0.98 (inactive) | 1.98% (inactive) | -0.87% (inactive) | 0.92 (inactive) |  | 1.5% (inactive) | 0.8% | 10.3% (inactive) | 45.9% (inactive) | 85.8% (active) | -3.4% (inactive) | 70.3% (active) | 65.6% (active) | 62.5% (active) |
| CCN1CCC[C@H]1CNC(=O)c1cc(S(N)(=O)=O)ccc1OC | 118% (inactive) and 67.6% (inactive) | 78.9% and 220% | -1% (inactive) | 1 (inactive) | 1.03 (inactive) | 0.4% (inactive) | 6.06% (inactive) | 0.97 (inactive) | -0.132 (inactive) | -1.5% (inactive) | 0.2% | 1% (inactive) | -4.3% (inactive) | 10.5% (inactive) | -3% (inactive) | -5.3% (inactive) | -4.8% (inactive) | -5.7% (inactive) |
| CC(N)C12CC3CC(CC(C3)C1)C2 (configuration not stated) | 59.2% (inactive) and 69.6% (inactive) and 54.8% (inactive) | 94.8% and 97.2% and 73% |  |  | 1.02 (inactive) | -2.27% (inactive) | 1.81% (inactive) | 1.03 (inactive) |  | 1.8% (inactive) | 0.3% | 11% (inactive) | -3.4% (inactive) | 15.2% (inactive) | -0.1% (inactive) | 7.6% (inactive) | 60.8% (active) | 6.65% (inactive) |
| CN(C)CC[C@@H](c1ccc(Cl)cc1)c1ccccn1 | 51.2% (inactive) | 68.9% | -6% (inactive) | 0.9 (inactive) | 0.95 (inactive) | -2.84% (inactive) | -2.76% (inactive) | 0.91 (inactive) | 0.0729 (inactive) | -1.2% (inactive) | 0.3% | 81.7% (active) | -5.1% (inactive) | -4% (inactive) | 5.7% (inactive) | 28.8% (inactive) | 35.9% (inactive) | -3.4% (inactive) |
| Clc1ccc2c(c1)CCc1cccnc1C2=C1CCNCC1 | 48.1% (inactive) and 27.5% (inactive) and 15.2% (inactive) | 92% and 56.9% and 74% |  |  | 1 (inactive) | -2.84% (inactive) | -3.54% (inactive) | 1 (inactive) | 1.87 (inactive) | 0.3% (inactive) | -0.9% | 37.7% (active) | 50.4% (active) | 9.9% (inactive) | 21.1% (active) | 55.5% (active) | 97.8% (active) | 30% (inactive) |
| Cc1[nH]c(=O)c(C#N)cc1-c1ccncc1 | 79.2% (inactive) and 78.4% (inactive) and 15.3% (inactive) | 69% and 68.9% and 65.5% | -3% (inactive) | 1 (inactive) | 1.05 (inactive) | -4.36% (inactive) | -3.18% (inactive) | 1.02 (inactive) | 0.188 (inactive) | 0.1% (inactive) | 0.4% | 0.8% (inactive) | -19.7% (inactive) | 4% (inactive) | 0% (inactive) | 16.6% (inactive) | -4.9% (inactive) | -6.1% (inactive) |
| OCc1cc(C(O)CNCCCCCCOCCCCc2ccccc2)ccc1O (configuration not stated) | 94.7% (inactive) and 45.6% (inactive) and 21.7% (inactive) | 96% and 67.2% and 65.5% | 2% (inactive) | 1 (inactive) | 0.98 (inactive) | -1.97% (inactive) | -2.76% (inactive) | 1.01 (inactive) | -0.654 (inactive) | 2.7% (inactive) | 0.3% | 0.4% (inactive) | -73.1% (inactive) | 27.2% (inactive) | -0.4% (inactive) | 44.6% (inactive) | 46.4% (inactive) | 37.8% (inactive) |
